# Laboratory results taken from PubChem BioAssay (NCATS).
# Several values for one entry are separate records, joined by “and”; a condition that tells them apart may be missing. Equal entries are not always repeated. Records with an inconclusive call do not appear. Some structures have more than one record in an assay (separate samples or runs), and their calls can disagree. Activity calls are given as the source filed them. Calls follow the shape of the dose curve; as a rule, active = well fitted curve in the direction sought with a large enough effect; inconclusive = small, poorly fitted or top-dose-only effect, or another doubt; inactive = no such curve, though single readings can be large; an effect the other way counts as inactive or inconclusive.
# Tests used:
# [1] = Viability qHTS for spleen associated tyrosine kinase inhibitor (SYKi) naive MV4-11 cells (AID 1963823); also: nearly all actives have a fitted effect of over 40% in size
# How it was run: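 Luminescence from CellTiter-Glo, developed 10 min at room temperature, gave viability of MV4-11 cells never exposed to SYK inhibitor. Cells (500/well) had been incubated with compounds for 72 hr under standard culture conditions.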
# [2] = Viability qHTS for spleen associated tyrosine kinase inhibitor (SYKi) drug resistant MV4-11 cells (AID 1963824); also: nearly all actives have a fitted effect of over 35% in size
# How it was run: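 CellTiter-Glo luminescence, read 10 min after reagent addition, reports viability after a 72 hr compound exposure. Cells are an MV4-11 line made resistant to SYK inhibition, seeded at 500 per well onto compound-containing plates.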
# [3] = Cellular viability qHTS for adrenocortical cancer (ACC) cell line SW-13 (AID 1963989); settings: SW-13 ACC cells viability, CellTiter-Glo, 48 h; activity (max response): stronger effect = lower value; also: nearly all actives have a fitted effect of over 65% in size;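 as to activity (max response): cells grown in serum-free medium with ITS supplement; % is scaled to controls: 0 for no effect and ±100 for the full control effect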
# How it was run: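 Here, serum-free SW-13 cultures were dosed up to 46 uM. Following 48 h, ATP-dependent luminescence (CellTiter-Glo) reported viable cells, and logistic modeling produced IC50 values.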
# [4] = Quantitative highthroughput screen to assess conditional lethalithy of SEM cells grown in RPMI1640 with unreated serum (RPMI+s) (AID 1963883); also: nearly all actives have a fitted effect of over 35% in size
# How it was run: (§1)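 Each medium arm—HPLM with 10% dialyzed FBS, or RPMI1640 with 5 mM glucose and 10% untreated or dialyzed FBS—was screened against an 11-point, 3-fold compound titration for 48 h at 37 °C, with CellTiter-Glo luminescence as endpoint.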
# [5] = Quantitative highthroughput screen to assess conditional lethalithy of SEM cells grown in RPMI1640 with dialyzed fetal bovine serum (RPMI+ds) (AID 1963884); also: nearly all actives have a fitted effect of over 35% in size
# How it was run: as §1
# [6] = Cellular viability qHTS for adrenocortical cancer (ACC) cell line NCI-H295R (AID 1963990); also: nearly all actives have a fitted effect of over 60% in size
# How it was run: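 Viability of NCI-H295R after 48 h of treatment (final up to 46 uM) measured through cellular ATP luminescence.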
# [7] = Quantitative highthroughput screen to assess conditional lethalithy of SEM cells grown in Human Plasma-Like Medium with dialyzed fetal bovine serum (HPLM+ds) (AID 1963882); also: nearly all actives have a fitted effect of over 35% in size
# How it was run: as §1
# Potency is read from the fitted curve at half-maximal effect.
smiles,measurement,setting,value
NS(=O)(=O)c1cc2c(cc1Cl)NC(CSCc1ccccc1)=NS2(=O)=O,Potency,[1],inactive
same,Potency,[2],inactive
same,activity (max response),[3],-2.17% (inactive)
Nc1nccc2c1ncn2[C@@H]1C=C(CO)[C@@H](O)[C@H]1O,Potency,[1],166 nM (active)
same,Potency,[2],209 nM (active)
same,Potency,[3],7940 nM (active)
CC(C)(O)CS(=O)(=O)Nc1ccc2c(c1)CCN(C(=O)COc1cccnc1)C2,Potency,[1],20.9 nM (active)
same,Potency,[2],29.5 nM (active)
same,Potency,[3],282 nM (active)
CN(C[C@@H]1COCCO1)S(=O)(=O)Nc1ccc2ccc3ncc(-c4cnn(C)c4)cc3c(=O)c2c1,Potency,[1],296 nM (active)
same,Potency,[2],461 nM (active)
same,Potency,[4],418 nM (active)
same,Potency,[5],662 nM (active)
CCC(C(=O)O)C1CCC(C)C(C(C)C(O)C(C)C(=O)C(CC)C2OC3(C=CC(O)[C@@]4(CC[C@](C)(C5CC[C@@](O)(CC)C(C)O5)O4)O3)C(C)CC2C)O1 (some centres not stated),Potency,[1],332 nM (active)
same,Potency,[2],417 nM (active)
same,Potency,[4],1660 nM (active)
same,Potency,[3],2820 nM (active)
same,Potency,[6],708 nM (active)
Cc1c(NC(=O)c2cc(C(N)=O)nc3cc(F)ccc23)c(C(F)(F)F)nn1Cc1ccc(C#N)cc1,Potency,[1],inactive and 14.8 µM (active)
same,Potency,[2],inactive
same,activity (max response),[3],-7.79% (inactive)
CCOc1ccn(-c2ccc(F)cc2)c(=O)c1C(=O)Nc1ccc(Oc2ccnc(N)c2Cl)c(F)c1,Potency,[1],366 nM (active) and 525 nM (active)
same,Potency,[2],580 nM (active) and 1.05 µM (active)
same,Potency,[7],1480 nM (active)
same,Potency,[4],3320 nM (active)
same,Potency,[5],2090 nM (active)
same,Potency,[6],14100 nM (active)
